According to PubChem BioAssay (NCI):
The panel holds about 79,000 compounds, 15% with a hit somewhere; the sample as a whole holds those more often. Cut-off read from the data, not from the text of the source: active = growth inhibition above about 70%; inactive = the rest.

Key:
[1] = NCI Yeast Anticancer Drug Screen. Data for the rad50 strain (AID 155);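 note: 0% = growth of vehicle-only cultures of the same strain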; settings: S. cerevisiae rad50 strain growth inhibition; at 50.0 µM; stronger effect = higher value
Outline: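 Compounds were tested on a yeast strain with an engineered DNA damage repair alteration; the reported value is growth inhibition normalised to vehicle treatment.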

[2] = NCI Yeast Anticancer Drug Screen. Data for the mec2-1 strain (AID 157); settings: S. cerevisiae mec2-1 strain, at 50.0 µM, stronger effect = higher value
Outline: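 Vehicle-treated cultures served as reference for growth inhibition of compound-exposed mec2-1 yeast.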

[3] = NCI Yeast Anticancer Drug Screen. Data for the sgs1 mgt1 strain (AID 161);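 note: 0% = growth of cultures given vehicle only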; settings: S. cerevisiae sgs1 mgt1 strain, at 50.0 µM, stronger effect = higher value
Outline: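 Read-out: growth inhibition vs vehicle controls. Cells: mutant yeast strain deficient in DNA damage repair.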

[4] = NCI Yeast Anticancer Drug Screen. Data for the cln2 rad14 strain (AID 165);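 note: 0% = growth equal to vehicle treated cultures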; settings: S. cerevisiae cln2 rad14 strain, at 50.0 µM, stronger effect = higher value
Outline: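 Each compound was tested on cln2 rad14 yeast. Inhibition of growth was calculated against vehicle-exposed controls.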

[5] = NCI Yeast Anticancer Drug Screen. Data for the bub3 strain (AID 167); settings: S. cerevisiae bub3 mutant strain, at 50.0 µM, stronger effect = higher value
Outline: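 Growth of a checkpoint-deficient yeast mutant is measured after compound exposure. Values represent inhibition relative to vehicle.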

[6] = NCI Yeast Anticancer Drug Screen. Data for the mlh1 rad18 strain (AID 175); settings: S. cerevisiae mlh1 rad18 strain growth inhibition; at 50.0 µM; stronger effect = higher value
Outline: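 Vehicle-treated cultures served as the reference for growth inhibition in a yeast strain carrying DNA damage repair alterations exposed to each compound.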

Measured: growth inhibition

CCCCCCCCCCCCCCCCC/C(CC)=N/Nc1ccc([N+](=O)[O-])cc1[N+](=O)[O-]
inactive: [1] -16.9% | [2] 3.9% | [3] -24.6% | [4] -38.8% | [5] -3.2% | [6] -9.1%

COc1ccc(/C=N/Nc2ccc(S(=O)(=O)O)cc2)cc1
inactive: [1] 5.45% | [2] -12.6% | [3] -18.7% | [4] -6.45% | [5] -21.2% | [6] 13.2%

CCOc1ccc(NCC(=O)N2CC(=O)Nc3ccccc32)cc1
inactive: [1] -19.6% | [2] -21.9% | [3] -40.4% | [4] -5.15% | [5] -42.2% | [6] -35.2%

[B]C(=O)NC(CC(C)C)C(=O)NCC(=O)NC1c2ccsc2C(=O)C1O (centres undefined) (tested in a mixture with another compound)
inactive: [1] -23.5% | [2] 3.95% | [3] -23.8% | [4] -8.45% | [5] 0% | [6] 2.05%

Cc1cc(C)nc(N)n1
inactive: [1] 0.25% | [2] 0.35% | [3] -1.85% | [4] -42.9% | [5] -1.9% | [6] 10.1%

CC(=O)N1c2ccccc2C2=NN(C)C(=N)SC21 (centres undefined)
inactive: [1] -27.6% | [2] -5.7% | [3] -27.3% | [4] -7.65% | [5] -5.2% | [6] 1.65%

CCN1C(=O)c2cc(=O)[nH]c(O)c2C1C (centres undefined)
inactive: [1] 7.8% | [2] -2.7% | [3] -1.7% | [4] -20.4% | [5] -2.65% | [6] 10.9%

COc1ccc(/C=C\c2cc(OC)c(OC)c(OC)c2)cc1OC(=O)CC(N)C(=O)O (centres undefined)
inactive: [1] -19.6% | [2] -10.3% | [3] -8.65% | [4] -6.65% | [5] -1.55% | [6] -5.8%

O=C(N/N=C\c1cccc(O)c1)c1ccncc1
inactive: [1] 1.75% | [2] 11.9% | [3] -37.5% | [4] -19.4% | [5] 3% | [6] -1.05%

COc1ccc(/C(Cl)=C/c2cc(OC)ccc2OC)cc1
inactive: [1] -5.1% | [2] -10.7% | [3] -26.9% | [4] -0.25% | [5] -30.2% | [6] -9.05%

COc1ccc(N=C2c3cc([N+](=O)[O-])ccc3-c3c2cccc3[N+](=O)[O-])cc1
inactive: [1] -5.25% | [2] -8.25% | [3] -4.1% | [4] -20.6% | [5] 3.45% | [6] -7.2%

O=C1CSC(=NCCN=C2NC(=O)CS2)N1
inactive: [1] 10.5% | [2] 18.3% | [3] 9.25% | [4] 1.6% | [5] 15.1% | [6] 28.2%

c1ccc2c(c1)CC1c3ccccc3CC21 (centres undefined)
inactive: [1] -1.2% | [2] -7% | [3] -1.95% | [4] -28.4% | [5] 0.75% | [6] -2.35%

COc1ccc(C(O)/C(=C/n2ccnc2)c2ccccc2)cc1OC (centres undefined)
inactive: [1] -23.8% | [2] -17.8% | [3] -15.6% | [4] -5.85% | [5] -7.65% | [6] -25.2%

CC(C)c1ccc(C(=O)OCCBr)cc1
inactive: [1] 18.7% | [2] -11.4% | [3] 16.2% | [4] -3.1% | [5] 1.7% | [6] 1.25%

CCCCCCCCCCCC(=O)OCCSC#N
inactive: [1] -7.45% | [2] 0.1% | [3] -2% | [4] -21.4% | [5] -0.2% | [6] 0.05%

O=C(Nc1ccc2c(c1)Cc1cccc(F)c1-2)C(F)(F)F
inactive: [1] 4.7% | [2] -1.45% | [3] 2.9% | [4] -1.5% | [5] 36.7% | [6] 7.3%

CC(CO)c1ccccc1 (centres undefined)
inactive: [1] 8.15% | [2] 1.15% | [3] -13.9% | [4] -32.5% | [5] -13.4% | [6] -4%

CC1=C(C(=O)CC(=O)C(=O)Nc2ccc(C)cc2C)Sc2ccccc2N1
inactive: [1] -1.55% | [2] -20.9% | [3] -33% | [4] -9.8% | [5] 6.2% | [6] 24.6%
